{
  "source": "PubChem BioAssay AID492980",
  "about": "(National Center for Advancing Translational Sciences (NCATS), 2010)",
  "note": "In all, about 1,400 compounds went through this assay and fewer than 10 were called active. About 11% were inconclusive and are not listed. The call rests on the fitted dose curve. The list is a sample of the results.",
  "data": [
    {"test": "Assay for Inhibitors of Influenza NS1 Protein Function: Hit Validation", "details": "influenza NS1 function cell assay, 15-point titration; series mostly up to 32.9 µM", "from_the_text": "NIH Chemical Genomics Center [NCGC]\nNIH Molecular Libraries Probe Centers Network [MLPCN]\nAssay Submitter (PI): Daniel Engel\nInfluenza is a world-wide public health problem and emerging forms of the virus have the potential to cause a pandemic of equal or greater magnitude to the outbreaks recorded in 1918, 1957 or 1968. Vaccine development is proceeding and there also exist two classes of anti-influenza compounds. However these therapeutic modalities are neither fully effective nor widely enough available to fulfill global needs. In addition their potential usefulness against newly emergent strains is not known. Efforts are needed to develop novel agents against influenza virus, including broad-spectrum agents. Identification of small molecules that inhibit NS1 function either directly or by interfering with specific cellular pathways may be a key to increasing our defense against the virus.\nWe have miniaturized and optimized a cell based assay in which NS1 from influenza A is expressed in the budding yeast S. cerevisiae. NS1 is a multi-functional protein that counters the host innate immune response and facilitates viral versus cellular gene expression. Expression of NS1 causes a pronounced slow growth phenotype in yeast due to its intrinsic molecular activities. Small molecules that suppress the slow growth phenotype can be identified by a straightforward growth recovery assay using optical density (OD) as the measurement. The same yeast strain not expressing NS1 was used as positive control in the yeast growth recovery assay. The present experiment attempted to confirm the activity of compounds observed in the primary screen.\nThe yeast S. cerevisiae control and NS1 expressing cells were kindly supplied by laboratory of Dr. Daniel Engel, University of Virginia. Yeast starter cultures were stored in single use aliquots at -80C.\n1. Yeast culture medium per liter: 1.2 g Yeast Nitrogen Base (w/out amino acids and Ammonium Sulphate), 5.0g Ammonium Sulphate, 0.77g -URA DO (drop-out) Supplement, adjust pH to 6.0. Adjust to 2% glucose prior to inoculating with yeast.\n2. Yeast assay medium: 1.2 g Yeast Nitrogen Base (w/out amino acids and Ammonium Sulphate), 5.0g Ammonium Sulphate, 0.77g -URA DO (drop-out) Supplement, adjust pH to 6.0. Adjust to 2% D-galactose prior to inoculating with yeast.\n1. Inoculate 100 mls of yeast culture medium with 1 ml of frozen yeast aliquote. Incubate overnight at 30C, 250RPM.\n2. Harvest overnight culture at 4000 RPM and wash pellet with 15 mls H2O 3x.\n3. Re-suspend washed pellet in 10 mls of yeast assay medium.\n4. Prepare a 1:100 dilution of re-suspended culture in yeast assay medium.\n5. Dispense 3.5 ul per well of reagents in step 4 in columns 2-48 in a black clear bottom 1536 well plate.\n6. Dispense 3.5 ul per well of yeast assay medium in column 1 only.\n7. Transfer 23 nl of compound per well.\n8. Dispense 3.5 ul per well of yeast assay medium in columns 1-48.\n9. Read plate using Viewlux protocol for optical density 600 (OD600) using excitation filter 600nm.", "values": [
      {"smiles": "Cc1cccc(N=C2NN=C(c3c[nH]c4ccccc34)CS2)c1", "outcome": "inactive"},
      {"smiles": "Cc1ccc(-c2ccc(=O)n(CC(=O)NCCCN3CCCCC3)n2)cc1", "outcome": "inactive"},
      {"smiles": "CC(C)CCN(C(=O)c1csnn1)C(C(=O)NC1CCCC1)c1ccccc1", "note": "(stereo unspecified)", "outcome": "inactive"},
      {"smiles": "COc1ccccc1C(=O)Nc1ccnn1C1CCN(C(=O)C(C)(C)C)CC1", "outcome": "inactive"},
      {"smiles": "COc1ccc(C(C(=O)NC2CCCCC2)N(C(=O)Cc2c[nH]c3ccccc23)c2ccccc2)cc1OC", "note": "(stereo unspecified)", "outcome": "inactive"},
      {"smiles": "O=C1c2cccc(OCC(=O)N3N=C(c4cccs4)CC3c3ccc(F)cc3)c2CCN1Cc1ccccc1", "note": "(stereo unspecified)", "outcome": "inactive"},
      {"smiles": "COc1cccc(OC)c1C(=O)Nc1nnc(C(C)C)s1", "outcome": "inactive"},
      {"smiles": "Cn1c(CC(=O)Nc2ccccc2)nnc1SCC(=O)c1ccccc1", "outcome": "inactive"},
      {"smiles": "COc1cc2c(cc1NC(=O)CN1CCN(S(=O)(=O)c3ccc(F)cc3)CC1)oc1ccccc12", "outcome": "inactive"},
      {"smiles": "CCCc1cc(=O)[nH]c(SCC(=O)c2cc(C)n(CCC)c2C)n1", "outcome": "inactive"},
      {"smiles": "Cc1cccc([C@@H]2[C@@H]3C(=O)N(Cc4ccccc4)C(=O)[C@@H]3[C@]3(C)C(=O)N(c4ccc(Br)cc4)C(=O)N23)c1", "outcome": "inactive"},
      {"smiles": "Nc1cccc(-c2cc(-c3ccccc3)nc(-c3cccc(N)c3)n2)c1", "outcome": "inactive"},
      {"smiles": "COc1ccc(S(=O)(=O)Nc2c(C)n(C)n(-c3ccccc3)c2=O)cc1", "outcome": "inactive"},
      {"smiles": "Cc1cccc(-n2c(SCC(=O)Nc3cccc(S(=O)(=O)NC4=NCCCCC4)c3)nc3ccccc3c2=O)c1C", "outcome": "inactive"},
      {"smiles": "O=C1NC(=O)N(CCc2ccc(F)cc2)C(=O)/C1=C/C=C/c1ccccc1", "outcome": "inactive"},
      {"smiles": "COCCn1c(C)cc(C2=NNC(=Nc3ccc(F)cc3)SC2)c1C", "outcome": "inactive"},
      {"smiles": "CCOc1ccc(Nc2nc(Cl)nc(N3CCN(c4ccc(OC)cc4)CC3)n2)cc1", "outcome": "inactive"},
      {"smiles": "COC(=O)c1c(NC(=O)c2cccs2)sc2c1CCCC2", "outcome": "inactive"},
      {"smiles": "CC(C(=O)O)N1C(=O)c2cccc3cccc1c23", "note": "(stereo unspecified)", "outcome": "inactive"},
      {"smiles": "COCCN1C(=O)c2oc3c(C)cc(C)cc3c(=O)c2C1c1cccc(O)c1", "note": "(stereo unspecified)", "outcome": "inactive"},
      {"smiles": "Cc1cc2cc(CNC(=O)c3cccs3)ccc2[nH]1", "outcome": "inactive"},
      {"smiles": "COc1ccc(-n2c(C)cc(C(=O)CSc3nnc(-c4cccs4)o3)c2C)cc1", "outcome": "inactive"},
      {"smiles": "Cc1ccc2c(c1)N(S(=O)(=O)c1cc(-c3cc(C)no3)ccc1C)CCO2", "outcome": "inactive"},
      {"smiles": "C1=C(N2CCOCC2)/C(=C/c2nc3ccccc3[nH]2)CC1", "outcome": "inactive"},
      {"smiles": "Cc1ccccc1C(OCC(O)CN1CCCCC1CCO)c1ccccc1", "note": "(stereo unspecified)", "outcome": "inactive"},
      {"smiles": "CCc1ccc(S(=O)(=O)Nc2cc3c(cc2N2CCCCC2)n(C)c(=O)c(=O)n3C)cc1", "outcome": "inactive"},
      {"smiles": "CC[C@@H](C)[C@@H](C(=O)N1CCN(C(=O)OC(C)(C)C)CC1)n1cc(CCC(=O)O)nn1", "outcome": "inactive"},
      {"smiles": "N#Cc1c(-c2cccs2)nc(SCC(=O)c2ccc(Br)cc2)[nH]c1=O", "outcome": "inactive"},
      {"smiles": "CN1CCN(C(=O)COc2ccc(C(C)(C)C)cc2Br)CC1", "outcome": "inactive"},
      {"smiles": "CC(C)c1c(O)nc(SCCOc2ccc(Cl)cc2)[nH]c1=O", "outcome": "inactive"},
      {"smiles": "Cc1cc(=O)[nH]c(SCc2cc(Cl)ccc2OC(F)F)n1", "outcome": "inactive"},
      {"smiles": "O=C(CSC1=Nc2ccccc2C2=NC(CC(=O)NCc3ccco3)C(=O)N12)NCc1ccco1", "note": "(stereo unspecified)", "outcome": "inactive"},
      {"smiles": "Cc1cc(C)c2cc(CN(Cc3nnnn3Cc3ccc(F)cc3)C3CCCC3)c(=O)[nH]c2c1", "outcome": "inactive"},
      {"smiles": "O=S(=O)(c1ccc(OCC(O)CN2CCN(c3ccccc3Cl)CC2)cc1)N1CCOCC1", "note": "(stereo unspecified)", "outcome": "inactive"},
      {"smiles": "COc1cccc(-n2c(SCC(=O)NC3CCCCC3)nc3n[nH]c(C)c3c2=N)c1", "outcome": "inactive"},
      {"smiles": "CN(C)c1ccc(/C=C/C(=O)c2ccc(C(C)(C)C)cc2)cc1[N+](=O)[O-]", "outcome": "inactive"},
      {"smiles": "COc1ccc(-c2nc(CS(=O)CC(=O)NCc3ccccn3)c(C)o2)cc1", "note": "(stereo unspecified)", "outcome": "inactive"},
      {"smiles": "O=C(O)CC(Cn1cnnn1)c1ccccc1", "note": "(stereo unspecified)", "outcome": "inactive"},
      {"smiles": "C[C@@H](C(=O)Nc1ccc2ccccc2c1)[C@@H]1C[C@@]1(C)[C@@H](NC(=O)c1cccnc1)c1ccccc1", "outcome": "inactive"},
      {"smiles": "COC(=O)C1=C(C)N=C2SC(C)C(=O)N2C1/C=C/c1ccccc1", "note": "(stereo unspecified)", "outcome": "inactive"},
      {"smiles": "CCCc1nc2ccccc2c(=O)n1NC(=O)c1c(O)c2ccccc2[nH]c1=O", "outcome": "inactive"}
    ]}
  ]
}
